Out of some 1,200 compounds screened, about 970 (81%) were called active. The rule behind the calls is not given here. The set was probably picked from earlier hits. The list is a sample of the results. Entries with a potency or affinity are not part of this list. Non-standard residues stand in square brackets, D forms with d. Residues, ends and D or L forms follow the SMILES beside them. *: point of attachment. Ac5c = NC1(C(=O)O)CCCC1; Cbz = O=C(OCc1ccccc1)*
Biological target: Transforming acidic coiled-coil-containing protein 3 (Homo sapiens) (UniProt Q9Y6A5)
Assay: ARNT/TACC3 interaction disruptors, potency, confirmation, biochemical, AlphaScreen, cherry-picked samples (AID 651703);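 note: TACC3 partner is the GST-tagged E629A mutant dimer; hits lower the signal meaning they disrupt ARNT binding to TACC3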
Details: AlphaScreen His-ARNT PAS-B / GST-TACC3 binding, luminescence; series mostly up to 68 µM

outcome, inactive:
COc1ccc(-c2nc(CN3CCC(C(=O)NC4CCCc5ccccc54)CC3)c(C)o2)cc1OC (stereo not drawn), O=C(C[C@@H]1CC[C@H](NC(=O)CN2CCOCC2)[C@H](CO)O1)NCCc1ccncc1, CN(C)S(=O)(=O)N1CCN(S(=O)(=O)c2ccc(F)cc2)CC1, Cc1nnc(NC(=O)CSc2nnc(CNC(=O)c3ccc(F)cc3)o2)s1, COc1ccc2cc1Oc1ccc(cc1)C[C@H]1c3cc(c(OC)cc3CCN1C)Oc1c(OC)c(OC)cc3c1[C@@H](C2)N(C)CC3, CCC(C(=O)Nc1ncn[nH]1)(C(F)(F)F)C(F)(F)F, CC(=O)c1cccc(NC(=O)N2CCCC2C(=O)NCc2ccccc2)c1 (stereo not drawn), COc1ccc(/C(C)=N\NC(=O)CSc2nnc(C)s2)cc1, O=C(NCC1CC1)c1cc(-c2ccccc2)on1, NS(=O)(=O)c1ccc(CCNC(=O)c2ccc3c(c2)OCO3)cc1, O=C(NCCCO)c1cc(-c2ccccc2)on1, Oc1c(Br)cccc1/C=N/c1ncn[nH]1, Cn1c(=NC(=O)c2cnccn2)sc2ccccc21, O=C1NC[C@H](c2ccccc2)OC(=O)[C@H](Cc2ccc(F)cc2)CC/C=C/C[C@@H]1CC(=O)N(CCO)Cc1ccccc1, COc1ccc(Nc2nc(N)nc(CN3CCOCC3)n2)cc1, Fc1ccc(/C=N/Nc2ncnc3nc[nH]c23)cc1F, CCn1c(Cc2ccccc2)nnc1SCC(=O)Nc1ccc(N)cc1, COCCNC(=O)Cn1cc(C(=O)c2cccs2)c2ccccc21, C[C@H]1CCCCO[C@H](CN(C)C(=O)Nc2ccc(F)cc2)[C@@H](C)CN([C@@H](C)CO)C(=O)c2cc(NS(=O)(=O)c3ccc(Cl)cc3)ccc2O1, CC(OC(=O)Cc1c(F)cccc1Cl)C(=O)NC1(C#N)CCCCC1 (stereo not drawn), Nc1ccc(C(=O)Nc2ccc3c(O)cc(S(=O)(=O)O)cc3c2)cc1, Cc1cc2c(NC(=O)CC(C)(C)CC(=O)O)cccc2nn1, O=C(O)c1ccc(Br)c(S(=O)(=O)N2CCCC2)c1, CCN1CCN(c2ccc(NC(=O)c3cccc(S(=O)(=O)N4CCCC4)c3)cc2)CC1, COc1cc(/C=N/NC(=O)CCN2CCN(c3ccccc3)CC2)cc(OC)c1OC, O=C(Nc1cn2ccccc2n1)c1cc(-c2ccccc2)on1, COC(=O)c1[nH]c2ccc(C)cc2c1NC(=O)c1ccccc1[N+](=O)[O-], CC(NC(=O)COC(=O)c1ccc([N+](=O)[O-])o1)c1ccccc1 (stereo not drawn), O=C(NC1CCc2ccccc2C1)c1cc(-c2ccccc2)on1 (stereo not drawn), Cc1ccccc1Oc1nc(-c2ccccn2)nc2ccccc12, CCOC(=O)CC(NC(=O)Cc1ccc(F)cc1)c1ccccc1Cl (stereo not drawn), COc1cc(C2Nc3ccccc3C(=O)N2NS(C)(=O)=O)c([N+](=O)[O-])cc1OC (stereo not drawn), NC1=NN=C(N2N=C(c3ccccc3)CC2(O)C(F)(F)F)n2ncnc2C1 (stereo not drawn), O=C1C=C(O)c2cccc(O)c2C1=O, CCc1c(C)sc(NC(=O)C2CC(c3c(F)cccc3Cl)=NO2)c1C#N (stereo not drawn), CC[C@]1(O)CC2CN(CCc3c([nH]c4ccccc34)[C@@](C(=O)OC)(c3cc4c(cc3OC)N(C=O)[C@H]3[C@@](O)(C(=O)OC)[C@H](OC(C)=O)[C@]5(CC)C=CCN6CC[C@]43[C@@H]65)C2)C1 (stereo partly drawn), COc1ccccc1C(=O)Nc1ccccc1N1CCCCC1, O=C(C[C@H]1C=C[C@@H](NC(=O)Nc2ccccc2)[C@@H](CO)O1)NCc1ccccn1, Cc1ccc(N(C)S(=O)(=O)c2cccc(C(=O)Oc3ccc4c(C)cc(=O)oc4c3)c2)cc1, Cc1ccc(S(=O)(=O)Cn2nnnc2C(c2ccccc2)N2CCN(c3ccccc3)CC2)cc1 (stereo not drawn), O=C(NC1Cc2ccccc2C1)[C@H]1N[C@H]2c3cccc(=O)n3C[C@H]2[C@@H]1CO, Cc1[nH]n(-c2ccccc2)c(=O)c1C(c1ccc(O)c([N+](=O)[O-])c1)c1c(C)[nH]n(-c2ccccc2)c1=O, Cc1[nH]n(-c2ccccc2)c(=O)c1C(c1ccc(C(=O)O)cc1)c1c(C)[nH]n(-c2ccccc2)c1=O, COc1ccc(CCNC(=O)C23CCC(C)(C(=O)C2Br)C3(C)C)cc1OC (stereo not drawn), Cn1c(CCNC(=O)c2ccc(Cl)c(Cl)c2)nnc1SCc1ccc(Cl)c(Cl)c1, O=C(c1cc(-c2ccccc2)on1)N1CCN(c2ccncc2)CC1, O=C(C1=C(O)C(=O)N(Cc2ccccc2)C1c1ccncc1)c1ccco1 (stereo not drawn), COc1cc(Cc2nccc3cc(OC)c(OC)cc23)c(S(=O)(=O)O)cc1OC, CC=Cc1ccc2n(c1=O)C[C@H]1[C@H](CO)[C@@H](C(=O)NC3CCC3)[C@@H]2N1S(=O)(=O)c1cn(C)cn1 (mixture of isomers), COc1ccc(Nc2nnc(-c3ccc(C(N)=O)cc3)c3ccccc23)cc1, Cc1cc(C)c(C(N)=O)c(Nc2cccc3ccccc23)n1, C[C@@H]1CN([C@@H](C)CO)C(=O)c2cc(NS(=O)(=O)c3cccs3)ccc2O[C@H]1CN(C)CC1CCCCC1, COc1ccc(-c2cnc3c(c2)C(=O)N([C@@H](C)CO)C[C@@H](C)[C@@H](CN(C)Cc2cccnc2)O3)cc1, C/C(=C\C(=O)c1ccccc1)Nc1ccc(N2CCOCC2)cc1, Cc1ccc(S(=O)(=O)n2nc(C)c(C#N)c2N)cc1, CCCc1nnc(NS(=O)(=O)c2ccc(C)cc2)o1, COC(=O)c1c(N)n(-c2ccc(NC(C)=O)cc2)c2nc3ccccc3nc12, CC(C)C#Cc1ccc2c(c1)O[C@@H](CN(C)C(=O)CN(C)C)[C@@H](C)CN([C@@H](C)CO)S2(=O)=O, CC(C)NC(=O)Nc1ccc2c(c1)C(=O)N([C@H](C)CO)C[C@H](C)[C@@H](CN(C)C(=O)Cc1ccccc1)OCCCC[C@H](C)O2, C[C@@H]1CCCCO[C@H](CN(C)Cc2ccncc2)[C@H](C)CN([C@H](C)CO)C(=O)c2cc(NC(=O)C3CCCCC3)ccc2O1, COc1ccc(NC(=O)Nc2ccc3c(c2)C(=O)N([C@H](C)CO)C[C@@H](C)[C@@H](CN(C)C(=O)CCC(F)(F)F)OCCCC[C@H](C)O3)cc1, CC(C)NC(=O)N(C)C[C@H]1OCCCC[C@H](C)Oc2ccc(NC(=O)Nc3ccccc3)cc2C(=O)N([C@H](C)CO)C[C@@H]1C, CN(C)C(=O)c1cccc(-c2ccc3c(c2)[C@@H]2[C@@H](CCN2C(=O)c2cccnc2)[C@@H](CO)N3)c1, O=C(C[C@H]1C=C[C@H](NS(=O)(=O)c2ccc(F)cc2)[C@H](CO)O1)N1CCN(c2ccccc2)CC1, C[C@H](CO)N1C[C@H](C)[C@@H](CN(C)Cc2ccccn2)Oc2ncc(C#CC3(O)CCCC3)cc2C1=O, COc1ccc(OC)c(-n2nnnc2SCC(=O)Nc2ccccc2OC)c1, CC(=O)N(C)C1=C(O)c2ccccc2C(=O)C1=O, O=C(Nc1ccc2c(c1)OCO2)c1ccc2c(c1)OCO2, CN(C)CCNC(=O)c1cc(-c2ccccc2)on1, COc1ccc(OC)c2nc3c(C(=O)NCCN(C)C)cccc3nc12, CCn1cc(/C=C2/SC(=S)NC2=O)c(C)n1, Nc1ccc2nn(-c3ccc(F)cc3)nc2c1, Cc1ccc(CNC(=O)c2cc(-c3ccccc3)on2)cc1, COc1ccc(C2=C(C)CC(C)(C)NC2=O)cc1OC, O=c1ccc(-c2ccc(S(=O)(=O)Nc3ccc(F)cc3)s2)n[nH]1, O=C(NCCN1CCCCC1)c1cc(-c2ccccc2)on1, CCCCNC(=O)c1cc(-c2ccccc2)on1, O=C(NCc1ccccc1)c1cc(-c2ccccc2)on1, Cn1c(NC(=O)c2cc(-c3ccccc3)on2)nc2ccccc21, O=C(Nc1ncc2ccccc2n1)c1cc(-c2ccccc2)on1, O=c1c(C=NCCCn2ccnc2)c(-c2ccccc2)[nH]n1-c1nc2ccccc2s1, Cc1[nH][nH]c(=O)c1C(c1ccc(Br)cc1)c1c(C)[nH][nH]c1=O, Cc1[nH][nH]c(=O)c1C(c1ccc(Cl)cc1)c1c(C)[nH][nH]c1=O, Cc1[nH][nH]c(=O)c1C(c1ccc(O)c(Br)c1)c1c(C)[nH][nH]c1=O, O=C(C[C@@H]1CC[C@H](NC(=O)Nc2cc(F)ccc2F)[C@@H](CO)O1)Nc1ccc(-c2ccccc2)cc1, COc1cc(C2C(C#N)=C(N)Oc3n[nH]c(C)c32)ccc1OC(=O)c1ccccc1 (stereo not drawn), COC(=O)C1(NC(=O)CNC(=O)OCc2ccccc2)CCCC1 (Cbz-Gly-[Ac5c]-OMe), Cn1c(N)c(C(=O)c2cc(-c3ccccn3)nc3ccccc23)c(=O)[nH]c1=O, CCN(CC)CCCNc1nc2ccccc2c2[nH]c3ccc(OC)cc3c12, Cc1c(NC(=O)c2cccnc2C(=O)O)cccc1C(=O)O, N#Cc1ccc(CC(=O)c2ccccc2)[nH]c1=O, C[C@@H]1CN([C@H](C)CO)S(=O)(=O)c2ccc(C#Cc3ccccn3)cc2O[C@@H]1CN(C)C(=O)C1CC1, C[C@H](CO)N1C[C@H](C)[C@H](CN(C)Cc2cccnc2)Oc2cc(C#CCN(C)C)ccc2S1(=O)=O

— PubChem BioAssay AID651703 (Broad Institute, 2012)
